HIV Env fusion = inhibitors of HIV-1 Env-driven cell-cell fusion, primary screen, HeLa-JRFL effector, CEM21 target cells, luciferase; inhibition, % at 12.3 µM; 1.1% of 360,000 active; AID 651610, 2012;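 active means mean replicate inhibition score of at least 50 and every replicate individually at or above 50; inconclusive means only one of the two criteria met; inactive means mean below 50 and not all replicates reaching 50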
PAX8 reporter = inhibitors of PAX8-driven TPO luciferase reporter, primary screen, RMG-I cells, single concentration; SteadyGlo, 24 h; inhibition, % at 12.6 µM; 1.2% of 360,000 active;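 active means mean replicate inhibition at least 60% with every replicate also reaching 60%; inconclusive means only one of the two criteria is met; inactive means mean below 60% and not all replicates reaching 60%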;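 further: luciferase light reporting Pax8 driven TPO promoter activity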
NSD2 HMT inh = NSD2 histone methyltransferase inhibitors, primary screen, biochemical, AlphaScreen, single concentration, set 2; Histone-lysine N-methyltransferase NSD2 (Homo sapiens), O96028; NSD2 peptide methylation, 120 min; inhibition, % at 12.5 µM; 0.54% of 310,000 active; AID 743445, 2014; in the data active means inhibition above about 50%
LMP1 NFkB inh = EBV LMP1-driven NF-kappaB luciferase reporter inhibitors, primary screen, cell-based, luminescence, single point | inhibition, % at 12.5 µM | 0.69% of 350,000 active | LMP1-induced NF-kappaB luciferase reporter cells; in the data active means inhibition above about 41%; inconclusive means no clear call, values can overlap the other calls
Glyco luc inh = increase of ERlucT glycosylation luciferase signal, primary screen, N-linked glycosylation inhibitor project, D54 ERlucT cells, luminescence, set 2; 0.23% of 360,000 active; AID 588692, 2011; D54 ERlucT glycosylation luciferase reporter, 24 h; percent of 100 nM tunicamycin response; reporter increase, % at 12.5 µM;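 active means mean luciferase reporter signal, scaled so untreated is 0 and the glycosylation-blocking control 100, at or above a set limit in every replicate; inconclusive means mean reaches the limit but not every replicate does; inactive means mean below the limit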;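 further: luciferase carries N-glycosylation sites so blocking glycosylation raises the light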
Shn3 inh set2 = reduction of Shn3 3'UTR firefly luciferase signal, primary screen, Schnurri-3 inhibitor project, cell-based, Clone20 osteoblasts, set 2; Clone20 osteoblast Shn3 3'UTR firefly luciferase, 24 h; inhibition, % at 12.5 µM; 0.52% of 360,000 active; AID 588674, 2011;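 active means mean inhibition of at least 75% with every replicate also reaching 75%; inconclusive means mean inhibition at least 75% but some replicate below; inactive means mean inhibition below 75%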
Numbers stand for hits; . = inactive; ? = inconclusive; / = no result shown. In the library only some 2.8% were active in any assay of this set; here they are far more common.

SMILES	HIV Env fusion	PAX8 reporter	NSD2 HMT inh	LMP1 NFkB inh	Glyco luc inh	Shn3 inh set2
O=C(NCCc1c[nH]c2ccccc12)c1cc([N+](=O)[O-])cc([N+](=O)[O-])c1	.	.	.	.	.	.
O=C(NCC(=O)c1ccccc1)OCc1ccc([N+](=O)[O-])cc1	.	.	.	67.9	.	.
CCC1(C)Cc2ccccc2-c2nc(SCC(N)=O)[nH]c(=O)c21 (stereo not drawn)	.	.	.	.	.	.
CCN(CCN(C)C)C(=O)C1CCN(S(=O)(=O)c2c(C)noc2/C=C/c2ccccc2F)CC1	.	.	.	.	.	.
CC(=O)Nc1cccc(-c2cc(NC=O)c3ncc(-c4cccc(C(C)=O)c4)n3c2)c1	.	81.4	.	/	.	.
Cc1ccc(S(=O)(=O)N(C)C[C@H]2Oc3ccc(NC(=O)Nc4ccc(C(F)(F)F)cc4)cc3CC(=O)N([C@H](C)CO)C[C@H]2C)cc1	.	63	/	/	/	/
COc1ccc(/C=C2/SC(=S)N(CCC(=O)O)C2=O)cc1	58	/	.	.	.	.
O=C(N/N=C/c1ccc(Cl)c([N+](=O)[O-])c1)c1cc(-c2ccc3c4c(cccc24)CC3)n[nH]1	.	97	.	.	.	.
Cc1nn(C)cc1CN(C)Cc1ccc(OCC(O)CN2CCCCC2)cc1 (stereo not drawn)	.	.	.	.	.	.
COC(=O)[C@]12CCCCC=C1N(Cc1ccccc1)C(=O)[C@H](CC(=O)N1CCN(C(=O)c3ccco3)CC1)C2	.	81	/	/	/	/
C[C@@H]1CC=C[C@@H]2[C@H]1C(=O)N(Cc1ccccc1)[C@H]2c1ccccc1Br	.	.	/	.	.	.
C[C@H](CO)N1C[C@H](C)[C@H](CN(C)Cc2ccncc2)Oc2ncc(C#CCN(C)C)cc2C1=O	.	/	/	/	/	/
C[C@@H]1CN([C@@H](C)CO)C(=O)Cc2cc(NC(=O)Nc3ccc(C(F)(F)F)cc3)ccc2O[C@H]1CN(C)S(=O)(=O)c1ccc(F)cc1	.	94	/	/	/	/
O=C(C[C@@H]1CC[C@H]2[C@@H](COC[C@@H](O)CN2C(=O)c2ccccc2F)O1)NCc1ccc(Cl)cc1	/	.	/	/	/	/
O=C(N=C1c2ccccc2CN1c1cccc(S(=O)(=O)N2CCOCC2)c1)c1ccccc1	/	/	.	/	/	/
CCCCCn1c(N2CCOCC2)nc2c1c(=O)n(CC(N)=O)c(=O)n2C	/	/	.	64.2	.	.
C[C@H]1CN([C@@H](C)CO)C(=O)Cc2cc(NC(=O)Nc3cccc4ccccc34)ccc2O[C@H]1CN(C)Cc1ccc(C(F)(F)F)cc1	.	.	/	/	/	/
C[C@@H]1CN([C@@H](C)CO)C(=O)c2cccc(N(C)C)c2O[C@@H]1CN(C)S(=O)(=O)c1cn(C)cn1	.	.	/	/	/	/
C[C@@H]1CCCCO[C@H](CN(C)C(=O)Nc2ccc(C(F)(F)F)cc2)[C@@H](C)CN([C@@H](C)CO)C(=O)c2cc(NS(=O)(=O)c3ccc(Cl)cc3)ccc2O1	?	92.3	/	/	/	/
CCOC(=O)N1CCN(C(=O)C[C@@H]2C[C@@]3(C(=O)OCC)CCC=C3N(Cc3ccc(Cl)cc3Cl)C2=O)CC1	.	.	/	/	/	/
CN1C(=O)[C@@](O)(CC(=O)c2ccccc2)c2cc(Br)ccc21	.	.	/	/	/	/
COc1ccc([C@@H]2[C@@H]3C(=O)N(C(C)(C)C)C(=O)[C@@H]3[C@]3(CC(C)C)C(=O)N(c4ccccc4)C(=O)N23)cc1	80.8	.	/	.	.	.
COc1cc(/C=C2\SC(=S)N(CCC(=O)N3CCCCC3)C2=O)cc(OC)c1OC	.	100	/	.	70	.
Cc1noc(C)c1S(=O)(=O)N(C)C[C@@H]1OCCCC[C@H](C)Oc2ccc(NS(=O)(=O)c3ccc(Cl)cc3)cc2C(=O)N([C@H](C)CO)C[C@@H]1C	.	87	/	/	/	/
Cc1ccc(S(=O)(=O)Nc2ccc3c(c2)C(=O)N([C@H](C)CO)C[C@@H](C)[C@@H](CN(C)S(=O)(=O)c2ccc(F)cc2)OCCCC[C@H](C)O3)cc1	.	.	/	/	/	/
SMILES	HIV Env fusion	PAX8 reporter	NSD2 HMT inh	LMP1 NFkB inh	Glyco luc inh	Shn3 inh set2
CCC(=O)N1CCCCN2[C@H](CO)[C@H](c3ccc(C#Cc4ccccc4F)cc3)[C@@H]2C1	/	.	/	/	/	/
COc1cc(C(=O)Oc2ccccc2/C=N/NC(=O)c2ccc(C)c(Cl)c2)cc(OC)c1OC	.	.	.	56.9	.	.
c1cc2ccc3ccc(CN4CCOCC4)c4ccc(c1)c2c34	.	/	.	.	.	.
CN(C)S(=O)(=O)c1ccc(N2CCCC2)c(C(=O)Nc2nccs2)c1	/	.	.	.	78.9	.
CS(=O)(=O)N1CC2(C1)[C@H](c1ccccc1)[C@@H](CO)N2Cc1ccccn1	/	.	/	/	/	/
CC(C)NC(=O)N(C)C[C@@H]1Oc2ccc(NS(C)(=O)=O)cc2CC(=O)N([C@H](C)CO)C[C@@H]1C	/	.	/	/	/	/
COc1ccccc1CC(=O)N1CCN(c2cccc(C(F)(F)F)c2)CC1	66	/	.	.	.	.
COc1ccccc1OCC(O)Cn1c(=N)n(Cc2ccccc2)c2ccccc21 (stereo not drawn)	.	/	.	.	.	87
O=S(=O)(c1ccc(Cl)cc1)N1CCC(O)(CN2CCN(Cc3ccccc3)CC2)CC1	.	.	.	.	.	.
Cc1c(P(=S)(c2ccccc2)c2ccccc2)[n+]2ccccc2n1CCc1ccccc1	.	89	/	/	.	.
CCC1(C)Cc2ccccc2-c2nc(SC)[nH]c(=O)c21 (stereo not drawn)	80.0	.	.	.	.	.
CNC(=O)C1=C[C@H](c2ccc(C(=O)OC)cc2)C[C@H](OCCCCO)O1	.	.	/	/	/	/
COCC1CCCCN1C(=O)c1cc(COc2ccc3ncccc3c2)on1 (stereo not drawn)	.	.	.	.	.	89
Cc1ccc(S(=O)(=O)N(C)C[C@@H]2Oc3cc(C#Cc4ccncc4)ccc3S(=O)(=O)N([C@@H](C)CO)C[C@H]2C)cc1	/	83	/	/	/	/
O=C(Nc1ccccc1Cc1ccccc1)c1ccccc1NS(=O)(=O)c1ccc(Cl)s1	67.4	71.1	.	.	.	.
Cc1cccc(C(C)C)c1NC(=O)c1ccc(CN(c2ccccc2)S(=O)(=O)c2ccccc2)cc1	59.9	.	.	.	.	.
COc1ccc(S(=O)(=O)Nc2ccc3c(c2)C(=O)N([C@H](C)CO)C[C@H](C)[C@@H](CN(C)C)OCCCC[C@@H](C)O3)cc1	.	.	/	/	/	/
C[C@@H]1CN([C@H](C)CO)C(=O)c2cccc(NC(=O)Nc3ccc(F)cc3)c2O[C@@H]1CN(C)C	/	.	/	/	/	/
CN(C[C@H](Cc1ccccc1)N(C[C@H](Cc1ccccc1)N(CCC(C)(C)C)N=O)N=O)N=O	62	.	/	.	.	.
CCCc1cc(NCCCCO)n2c(nc3ccccc32)c1C#N	.	.	.	.	.	.
Cc1cccc(/C=C2\CCC(=C3SCCCS3)C2=O)c1	/	/	.	48	.	.
CN1CCN(C(c2ccc(C(F)(F)F)cc2)c2ccc3cccnc3c2O)CC1 (stereo not drawn)	.	.	.	/	/	/
CC(=O)[C@@H]1[C@@H](C(=O)c2ccccc2)[C@]2(C(=O)Nc3ccccc32)[C@H]2C=Cc3cc(F)ccc3N12	.	.	.	.	.	.
COc1cccc(NC(=O)Nc2nc(-c3ccc(OC)c(OC)c3)cs2)c1	.	104.5	.	51.6	.	.
COc1ccc(C(=O)CC(=O)c2ccc(OC)cc2)cc1	.	.	.	.	.	.
C[C@H](CO)N1C[C@H](C)[C@H](CN(C)C(=O)Nc2cccc3ccccc23)Oc2ccc(NC(=O)Cc3cn(C)c4ccccc34)cc2CC1=O	.	.	/	/	/	/

Source: PubChem (Broad Institute)
